Hit rate of the full screen: of about 310,000 compounds, about 14,000 (4.5%) showed an effect of 50% or more. Effects have a minus sign here. This excerpt belongs to a sample that is enriched for strong results.
What follows are molecules tested against human ether-à-go-go-related gene (hERG) potassium channel (human, UniProt Q12809) (assay: primary screen, population patch clamp on CHO cells stably expressing hERG; higher = less effect of the substance).
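Note: peak tail current of the secondary pulse compared with the same well before compound.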

Chain of human ether-à-go-go-related gene (hERG) potassium channel (Q12809 whole entry, looked up): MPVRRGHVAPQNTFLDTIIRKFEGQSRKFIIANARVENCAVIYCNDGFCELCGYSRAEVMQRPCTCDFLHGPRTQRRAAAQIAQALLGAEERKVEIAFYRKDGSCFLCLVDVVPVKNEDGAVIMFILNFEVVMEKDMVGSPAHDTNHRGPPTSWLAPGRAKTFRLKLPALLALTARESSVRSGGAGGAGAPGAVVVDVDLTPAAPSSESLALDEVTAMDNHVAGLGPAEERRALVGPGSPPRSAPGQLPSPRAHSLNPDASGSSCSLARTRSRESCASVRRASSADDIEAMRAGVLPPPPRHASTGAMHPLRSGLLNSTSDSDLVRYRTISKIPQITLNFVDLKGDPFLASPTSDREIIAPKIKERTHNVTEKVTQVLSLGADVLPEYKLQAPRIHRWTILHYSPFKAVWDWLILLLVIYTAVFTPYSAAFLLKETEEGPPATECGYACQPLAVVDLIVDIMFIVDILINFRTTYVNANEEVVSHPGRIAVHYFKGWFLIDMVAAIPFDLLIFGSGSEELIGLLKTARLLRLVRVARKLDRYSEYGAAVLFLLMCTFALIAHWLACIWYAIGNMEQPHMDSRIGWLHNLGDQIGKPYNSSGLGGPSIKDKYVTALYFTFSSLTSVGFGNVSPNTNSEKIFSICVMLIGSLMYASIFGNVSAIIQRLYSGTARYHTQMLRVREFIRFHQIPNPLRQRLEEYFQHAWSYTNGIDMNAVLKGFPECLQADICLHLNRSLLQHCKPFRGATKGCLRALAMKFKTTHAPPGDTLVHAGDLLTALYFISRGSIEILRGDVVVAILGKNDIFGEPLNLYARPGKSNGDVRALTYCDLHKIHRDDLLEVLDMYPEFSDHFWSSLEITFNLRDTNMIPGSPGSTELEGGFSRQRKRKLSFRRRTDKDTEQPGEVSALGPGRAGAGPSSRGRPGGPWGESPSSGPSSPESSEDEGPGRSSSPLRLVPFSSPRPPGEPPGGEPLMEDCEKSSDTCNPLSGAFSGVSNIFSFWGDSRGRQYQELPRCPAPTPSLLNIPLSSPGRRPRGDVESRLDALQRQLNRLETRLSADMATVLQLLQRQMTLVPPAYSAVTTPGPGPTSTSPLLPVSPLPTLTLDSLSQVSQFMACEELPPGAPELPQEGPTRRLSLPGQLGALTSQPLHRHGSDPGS

SMILES | hERG current change (%, negative = inhibition) at 10uM [%]
COc1ccc(CCN(C)C2CCCN(C(=O)c3ccnn3C)C2)cc1OC (stereo not shown) | -21.1
CCOc1ccc(N(CC)C(=O)Cc2c(C(=O)O)n(C)c3ccccc23)cc1 | 16.8
O=C(COC(=O)c1ccc(F)c(S(=O)(=O)N2CCOCC2)c1)NC1CC1 | -17.4
Cc1cc(NC(=O)CSc2ccc(-c3ccc(Br)cc3)nn2)no1 | 11.1
CCc1ccc(NC(=O)CCn2c(=O)oc3ccccc32)cc1 | -10.1
S=c1nccc(-c2ccc(Cl)cc2)[nH]1 | 15.4
COc1cc(Cl)cc(C#N)c1OCC(=O)O | 11
CCOC(=O)c1sc(=S)n(C)c1NC(=O)c1cccc(Br)c1 | 5.67
COC(=O)CSc1nnc(-c2ccoc2C)n1-c1ccc(OC)cc1 | -18.3
CC(=O)c1ccc(N2CCN(C(=O)C3CCN(S(=O)(=O)c4ccc5c(c4)CC(C)N5C(=O)C4CC4)CC3)CC2)cc1 (stereo not shown) | -8.83
CC(C)N(C(=O)CSc1nc(COc2ccccc2)nc2ccccc12)C(C)C | -4.66
CCN(Cc1cccc(OC)c1)CC1CCCN(CCc2cccc(OC)c2)C1 (stereo not shown) | -47.3
CCOc1ccc(S(=O)(=O)n2ccc(C)n2)cc1 | 10.9
CCOC(=O)c1oc2ccccc2c1CN1CCN(C)CC1.Cl | -61.5
COc1ccc(NS(=O)(=O)c2cccc(Cl)c2)cc1S(=O)(=O)N1CCCCC1 | 7.81
Cc1ccc(S(=O)(=O)CC(=O)Nc2cccc(C)n2)cc1 | 6.48
Cc1ccc(CS(=O)Cc2ccc(C(=O)NC3CCC(C)CC3)o2)cc1 (stereo not shown) | -51
CCN(C1CCS(=O)(=O)C1)S(=O)(=O)c1ccc2ccccc2c1 (stereo not shown) | -10.5
COc1ccc(N(CC(=O)NC2CCCC2)C(=O)c2ccc(C)s2)cc1OC | 15.8
COc1ccc(C(=O)N/C(=C\c2ccccc2)C(=O)NCc2cccnc2)cc1 | -70.8
CCOC(=O)C1CCN(S(=O)(=O)c2ccc3[nH]c(=O)oc3c2)CC1 | -30.9
CCCCCC1CC(/C(C)=N/NC(N)=O)OC1=O (stereo not shown) | -7.05
COc1ccc(NP(=O)(Oc2ccc(Cl)cc2)Oc2ccc(Cl)cc2)cc1OC | -16.6
COc1cccc(-n2c(SCC(=O)NC(C)(C)C)nnc2-c2ccoc2C)c1 | -64.5
Cc1ccc(-c2nc(CN3CCCC(C(=O)N4CCOCC4)C3)c(C)o2)cc1 (stereo not shown) | -37.5
Cc1ccc2c(O)c(C)c(=O)[nH]c2n1 | 24.3
COc1ccc(-c2cc(=O)oc3c(C)c(OC(C)C(=O)NCc4ccccn4)ccc23)cc1 (stereo not shown) | -9.16
Cc1nc(N2CCN(c3ccccn3)CC2)c2c(C)c(C(=O)Nc3ccccc3F)sc2n1 | -55.3

SMILES | hERG current change (%, negative = inhibition) at 10uM [%]
O=C(CCSc1ccccc1)Nc1ncccn1 | 14.9
N#CCSc1ccccc1NC(=O)COc1ccc(-c2nnco2)cc1 | -66.3
CCN(CCn1cccn1)C(=O)CCc1nnc(CCCc2ccccc2)o1 | -37
CN1CCN(c2cn[nH]c(=O)c2Cl)CC1 | 15.4
COC(=O)c1cc2oc(C)cc2n1CC(=O)N(C)c1ccccc1 | 5.36
CC(=O)Nc1ccc(NC(=O)CSc2nnc3ccc(-c4ccc(F)cc4)nn23)cc1 | 16.8
O=c1c2ccccc2nc(SCCN2CCCCC2)n1CCc1ccccc1 | -71.7
Cc1ccc(/C=C2/Sc3ccc(C(=O)N4CCC5(CC4)OCCO5)cc3NC2=O)cc1 | 16.1
O=C(Nc1ccc2nn(-c3ccccc3)nc2c1)c1ccco1 | 7.51
CCOC(=O)c1cnc(SC)nc1Oc1cccc(NS(=O)(=O)c2ccccc2)c1 | 16.1
CC1CCN(C(=O)CSc2ccc(-c3ccccc3)nn2)CC1 | -11.8
COC(=O)C1=C(c2ccc(S(C)(=O)=O)cc2)C[C@@H]2CC[C@H]1N2C(=O)NCc1ccccc1 | -29.6
COC(=O)Cc1ccc(NC(=S)NCc2ccccc2Cl)cc1 | -6.56
O=C(Cc1ccsc1)N1CCN(S(=O)(=O)c2cc(C(F)(F)F)cc(C(F)(F)F)c2)CC1 | 1.69
CSc1nnc(-c2ccc(Br)s2)n1C | 1.98
CCc1ccc(S(=O)(=O)Nc2cccc(-c3ccc4nnc(C)n4n3)c2)s1 | -11.6
CN1CCc2nc3ccc(Cl)cc3c(-c3ccccc3Cl)c2C1.Cl | -65.7
O=C(c1ccco1)N1CCN(C(=O)C2CC(c3ccccc3F)=NO2)CC1 (stereo not shown) | -18.3
CC(OC(=O)c1snc(C(=O)NC2CCCCC2)c1N)C(=O)NC1CCCCC1 (stereo not shown) | -3.99
COc1ccc(C(=O)Oc2coc(CSc3nnc(NC(=O)c4cccs4)s3)cc2=O)cc1 | 24.2
CC(C)n1c(SCC(=O)N2CCN(C(=O)c3ccco3)CC2)nc2c1c(=O)n(C)c(=O)n2C | -50.9
COc1ccc(CNC(=O)C2CC(=O)N(C3CCCCC3)C2)cc1 (stereo not shown) | 13.7
CC(=O)Nc1c([N+](=O)[O-])cc(C)c(Cl)c1[N+](=O)[O-] | 6.22
CC(=O)N1CCOc2ccc(S(=O)(=O)N3CCC(C)CC3)cc21 | 6.53
CN1CCc2nc3sc(C#N)c(N)c3c(-c3cccs3)c2C1 | -56.8
O=C(COC(=O)c1ccc(F)cc1)Nc1cc(S(=O)(=O)N2CCOCC2)ccc1N1CCCC1 | -28.2
CCOC(=O)c1c(NC(=S)Nc2ccccc2)sc2c1CC(C)(C)SC2 | -3.74
